VP16 counter: inhibits Gal4-VP16 luciferase reporter, ROR gamma counter-screen; AID 2546; 310,000 tested, 3.5% active; Drosophila S2 Gal4-VP16 UAS-luciferase, luminescence, 20 h; Potency, µM (titrated, usually from 53.6 µM), inactives show at the highest dose activity, negative = inhibition, most hits filed as inhibitors;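 further: Gal4-VP16 expression switched on by copper sulfate through the metallothionein promoter; nearly all actives have a fitted effect of over 50% in size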
RORg inh: inhibitors of mouse ROR gamma transcriptional activity; P51450; Drosophila S2 Gal4-RORgamma UAS-luciferase reporter, 20 h; Potency, µM (titrated, usually from 53.6 µM), for the others: top-dose activity change, negative = inhibition, usual class: inhibitors; 310,000 tested, 5.4% active; AID 2551; further: nearly all actives have a fitted effect of over 60% in size
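Compounds are pin-transferred onto Drosophila Schneider cells expressing a copper-inducible Gal4–ROR gamma transactivation domain fusion. After 1 hr, copper sulfate is added to 700 uM final; luciferase is read 20 hr later.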
TDP1 cell noCPT: qHTS for Inhibitors of human tyrosyl-DNA phosphodiesterase 1 (TDP1): qHTS in cells in absence of CPT; DT40 Tdp1-/- hTDP1 cells, no CPT, ATP luminescence, 48 h; Potency, µM (top dose mostly 46.2 µM), for the others: top-dose activity change, negative = growth inhibition, hits mostly inhibitors; 420,000 tested, 15% active; AID 686978, 2013; further: nearly all actives have a fitted effect of over 55% in size
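DT40 Tdp1-/-;hTDP1 cells, no CPT (DMSO vehicle only), 400 cells/well; compounds pin-transferred; ≥48 hr, 37 °C; CellTiter-Glo 30 min RT dark, luminescence read.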
TDP1 inh: inhibitors of human tyrosyl-DNA phosphodiesterase TDP1; AID 485290; recombinant TDP1, AlphaScreen DNA substrate cleavage; Q9NUW8; Potency, µM (doses to about 130 µM), for inactives: at the highest dose activity change, negative = inhibition, most hits filed as inhibitors; 350,000 tested, 0.28% active; further: nearly all actives have a fitted effect of over 40% in size
Target sequence (Q9NUW8 whole entry, looked up): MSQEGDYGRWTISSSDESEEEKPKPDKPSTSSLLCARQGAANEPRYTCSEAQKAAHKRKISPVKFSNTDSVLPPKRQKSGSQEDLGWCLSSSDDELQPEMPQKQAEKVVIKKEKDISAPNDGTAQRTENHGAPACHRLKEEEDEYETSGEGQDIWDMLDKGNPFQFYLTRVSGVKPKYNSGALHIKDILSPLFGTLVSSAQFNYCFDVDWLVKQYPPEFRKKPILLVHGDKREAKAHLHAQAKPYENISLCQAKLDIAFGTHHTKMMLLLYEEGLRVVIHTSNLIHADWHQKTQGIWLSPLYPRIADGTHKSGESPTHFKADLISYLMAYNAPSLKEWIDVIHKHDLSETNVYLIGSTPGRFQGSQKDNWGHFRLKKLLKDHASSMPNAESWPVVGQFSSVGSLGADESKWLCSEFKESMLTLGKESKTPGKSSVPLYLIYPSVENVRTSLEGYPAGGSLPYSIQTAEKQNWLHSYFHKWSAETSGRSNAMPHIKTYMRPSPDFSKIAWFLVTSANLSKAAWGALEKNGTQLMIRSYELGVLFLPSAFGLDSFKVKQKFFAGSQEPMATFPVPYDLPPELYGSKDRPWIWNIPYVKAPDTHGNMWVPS
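Compounds were preincubated with Tdp1 (1 nM final) for 15 min at room temperature before substrate (15 nM final) started a 5 min reaction; beads (10 ug/ml final) were then added for 10 min before AlphaScreen detection.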
DT40 TDP1 CPT: DT40-hTDP1 cell growth loss with CPT | chicken DT40 Tdp1-/-;hTDP1 cells + 20 nM CPT, ATP luminescence, 48 h | Potency, µM (titrated, usually from 46.2 µM), for the others: at the top dose activity change, negative = growth inhibition, most hits filed as inhibitors | 420,000 tested, 12% active | AID 686979; further: nearly all actives have a fitted effect of over 55% in size
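Chicken DT40 Tdp1-/- cells stably complemented with human TDP1 were seeded at 400 cells/well in medium containing 20 nM camptothecin, exposed to pin-transferred compounds, and grown at 37 °C for at least 48 hr. Viability was read as ATP luminescence.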
Numbers without * were called inactive; u = inconclusive; x = not tested or not shown; [ ] = remark or other dose. In the library only some 19% were active in any assay of this set; here they are far more common. The call rests on the fitted dose curve; in most records, active means well fitted curve in the direction sought with a large enough effect; inconclusive means small, poorly fitted or top-dose-only effect, or another doubt; inactive means no such curve, though single readings can be large; an effect the other way counts as inactive or inconclusive. On the % scale 0 is the no-effect control and ±100 the full control effect; potency means the concentration at half of the fitted maximal effect.

SMILES	VP16 counter	RORg inh	TDP1 cell noCPT	TDP1 inh	DT40 TDP1 CPT
COc1cccc2cc(C(=O)NCc3ccc(Cl)cc3)c(=O)oc12	10%	u	u	-2%[0.0935 µM]	3%
COc1ccc(S(=O)(=O)N2CCN(C(=O)COc3ccc(C)c(C)c3)CC2)cc1OC	-3%	15%	-29%	3%	u
O=C(O)CCCc1nc(-c2ccccc2)no1	u	14µM*	-18%	2%	3%
Cc1nc2c(c(C)nn2-c2ccccc2)c(C)c1CCC(=O)NCCCOC(C)C	-11%	-6%	21µM*	x	-27%
Cn1c(-c2ccc(F)cc2)cnc1NCc1cc2c(cc1[N+](=O)[O-])OCO2	-11%	8%	23µM*	-3%	u
CN(C)c1ccc(/C=N/n2c(-c3ccccc3Br)n[nH]c2=S)cc1	4%	3.5µM*	-24%	x	14%
O=C(Nc1ccc(Cl)c(S(=O)(=O)N2CCCCC2)c1)c1ccncc1	x	x	13µM*	-6%	15µM*
CCCn1c(SCC(=O)c2ccc3c(c2)NC(=O)CO3)nc2ccccc21	u	u	9.2µM*	3%	10µM*
CCNC(=O)c1ccc(CSc2nc3ccncc3n2Cc2ccc(F)cc2)cc1	x	x	u	8%	u
CCOC(=O)c1c(C)oc2ccc(O)c(CN(C)C)c12	x	-4%[0.365 µM]	u	3%	-20%
COC(=O)c1ccc(C(NC(=O)OCc2ccccc2)/C(F)=C/[C@@H](C)C(=O)NCc2cc(F)cc(F)c2)cc1 (stereo not given in full)	-13%	16%	x	7%	x
O=C(Cn1sc2ccccc2c1=O)Nc1ccc(Br)cc1	x	x	2.3µM*	x	2.3µM*
N#Cc1c(-c2ccccc2)[nH]c(=O)[nH]c1=O	7%	27%	-4%	5%	-5%
O=S(=O)(c1ccccc1)n1nc(-c2ccc(Cl)cc2)nc1NCc1ccccc1	x	x	16µM*	-3%	u
O=C1NC[C@H](CCCCN2C[C@H](Cc3ccc(O)cc3)N(Cc3ccccc3)C(=O)C2=O)N(CCc2ccc(O)cc2)C1=O	x	x	-9%	x	-7%
CCc1nnc(NC(=O)c2ccc(C)o2)s1	1%	22%	19%	1%	-7%
COc1ccc(NC2=Nc3ccccc3N3C2=Nc2c(c(C)nn2-c2ccc(C)cc2)C3c2cccnc2)cc1 (stereo not given)	-4%	3%	u	1%	21µM*
CCCCCC(=O)N1C[C@H](O)[C@@H](n2cc(-c3ccc(F)cc3)nn2)C[C@@H]1c1ccc(Cl)cc1	x	x	18µM*	x	18µM*
CC(C)C(NC(=O)c1ccc([N+](=O)[O-])cc1Cl)C(=O)N1CCCC1 (stereo not given)	-4%	13%	-10%	8%[0.0935 µM]	-20%
COCCN(C(=O)COC(=O)Cc1coc2cc3c(cc12)CCC3)c1c(N)n(Cc2ccccc2)c(=O)[nH]c1=O	x	x	u	13µM*	u
CCc1ccc2c(c1)NC(=O)C2(C)Cc1ccc(Cl)cc1 (stereo not given)	x	x	-2%	x	-8%
Cc1cccc(OCC(=O)Nc2cccc(OCc3cc(=O)n4cccc(C)c4n3)c2)c1	x	x	15µM*	3%	21µM*
Cc1ccc(NC(=O)c2ccc(NCCCN3CCOCC3)c([N+](=O)[O-])c2)cc1Cl	-21%	18%	21µM*	-5%	u
CCCCN1CC(c2nc3ccccc3n2CCCCOc2ccccc2C)CC1=O (stereo not given)	x	x	5.8µM*	3%	7.3µM*
O=C(COc1ccc2ccccc2c1)NNC(=O)Nc1ccc(F)cc1F	-7%	-27%	7%	-20%	7%
SMILES	VP16 counter	RORg inh	TDP1 cell noCPT	TDP1 inh	DT40 TDP1 CPT
CN(C(=S)Nc1ccc(F)cc1)C(c1ccccc1)c1ccccc1	u	11µM*	u	x	u
Nc1cc(N)c2c(c1)C(=O)c1ccccc1-2	x	x	u	x	-12%
O=C(c1cc(-c2ccncc2)nc2ccc(Br)cc12)N1CCN(c2ccccn2)CC1	-8%	16%	12µM*	4%	u
CCOc1cccc(C(=O)Nc2nnc(-c3ccco3)s2)c1	2%	-20%	-17%	6%	-8%
O=C(/C=C/c1ccco1)NCC1(c2ccccc2)CCCC1	-12%	11%	u	-1%	12µM*
CC(=O)N1CCCc2cc(S(=O)(=O)Nc3ccc(C)c(F)c3)ccc21	x	x	16µM*	8%	u
O=C(NCc1ccccc1F)C1CCN(Cc2cc3ccccc3n2Cc2cccc(Cl)c2)CC1	x	x	23µM*	2%	u
C[C@@H](CCc1ccc(O)cc1)NCCc1ccc(O)c(O)c1	-4%	-23%	11µM*	2%	6µM*
Cc1cccc(C)c1Nc1sc(C(=O)c2ccccc2)c(N)c1S(=O)(=O)c1ccccc1	x	x	3.7µM*	0%	4.6µM*
Clc1cccc(N2CCN(c3nnnn3-c3ccccc3)CC2)c1	-8%	17%	-3%	0%	-13%
Cc1sc2ncnc(N3CCC(C(=O)Nc4ccc(C#N)cc4)CC3)c2c1C	x	x	u	6%[0.505 µM]	u
COc1ccc(F)cc1NC(=O)C1CCN(c2nc(-c3ccc(OC)c(OC)c3)no2)CC1	x	x	16µM*	9%	4.6µM*
COC(=O)c1c(NC(=S)NNC(=O)c2ccc(Cl)s2)sc(C(=O)N(C)C)c1C	-8%	u	-5%	7%	u
O=c1[nH]c(C2CCCN(S(=O)(=O)c3cccc(Cl)c3)C2)nc2c1nnn2Cc1ccc2c(c1)OCCO2 (stereo not given)	-1%	13%	u	6%	u
CCN(CC)S(=O)(=O)c1ccc2oc(SCC(=O)NCc3ccccc3)nc2c1	15%	6%	u	8%	u
Cc1ccc(S(=O)(=O)CCC(=O)OCC(=O)Nc2cc(C)on2)cc1	-9%	-3%	u	-1%	-10%
CCOCCC(=O)Nc1ncc(S(=O)(=O)c2ccc([N+](=O)[O-])cc2)s1	x	x	-14%	x	0%
OC(COc1ccccc1)CN1CCN(CC(O)COc2ccccc2)CC1 (stereo not given)	-1%	2%	10%	7%	1%
Cn1c(CC(=O)Nc2ccc(Cl)c(Cl)c2)n[nH]c1=S	4%	12%	-17%	3%	-5%
COC(=O)c1ccccc1SC(CC(=O)c1ccccc1)c1ccc(F)cc1 (stereo not given)	-8%	10%	23µM*	u	18µM*

High-throughput results: PubChem, National Center for Advancing Translational Sciences (NCATS)
